Measured values published in the supplement of paper PMC10849652.
Targets with a hit are over-represented here; the source holds about 7,900 in all. About 0.6% of all pairs of compound and target were hits. A number with no mark means an inactive call.

Key:
Assay in all cases: log2 fold change, soluble protein after heating vs DMSO (PISA); higher = thermal stabilisation; K562 cells, 10 uM, 30 min; active = over 0.2 and 3.5 SD of the protein, either way, in both replicates (recomputed)
bafetinib = compound: Cc1ccc(NC(=O)c2ccc(CN3CC[C@H](N(C)C)C3)c(C(F)(F)F)c2)cc1Nc1nccc(-c2cncnc2)n1 [bafetinib]
How it was run: (§1)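 K562 cells (2×10^6 cells/mL) were treated with 10 μM compound for 30 min, and aliquots were heated for 3 min over 48°C-58°C. Pooled aliquots were extracted in PBS with 0.5% NP-40 at 4°C, and the supernatant after 21,000xg for 90 min was measured by TMTpro 16plex LC-MS/MS with channel sums equalised. Reported thermal stability, relative to control samples and from duplicates, is a log2 fold change.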

[1] = compound: Cc1cccc(CC(=O)N2CCc3c2ccc(-c2cn(C)c4ncnc(N)c24)c3F)n1
How it was run: as §1

nilotinib = compound: Cc1cn(-c2cc(NC(=O)c3ccc(C)c(Nc4nccc(-c5cccnc5)n4)c3)cc(C(F)(F)F)c2)cn1 [nilotinib]
How it was run: as §1

[2] = compound: Cc1nc(Nc2n[nH]c3c2CN(C(=O)N[C@H](CN(C)C)c2ccccc2)C3(C)C)c2sccc2n1
How it was run: as §1

dasatinib = compound: Cc1nc(Nc2ncc(C(=O)Nc3c(C)cccc3Cl)s2)cc(N2CCN(CCO)CC2)n1 [dasatinib]
How it was run: as §1

[3] = compound: Cc1ncc(-c2ccnc(Nc3ccc(S(C)(=O)=O)cc3)n2)n1C(C)C
How it was run: as §1

[4] = compound: Cn1cc(-c2ccc3c(c2)CCN3C(=O)Cc2cccc(C(F)(F)F)c2)c2c(N)ncnc21
How it was run: as §1

[5] = compound: Cn1cc(-c2ccc3nnc(C(F)(F)c4ccc5ncccc5c4)n3n2)cn1
How it was run: as §1

tipifarnib = compound: Cn1cncc1[C@@](N)(c1ccc(Cl)cc1)c1ccc2c(c1)c(-c1cccc(Cl)c1)cc(=O)n2C [tipifarnib]
How it was run: as §1

mubritinib = compound: FC(F)(F)c1ccc(/C=C/c2nc(COc3ccc(CCCCn4ccnn4)cc3)co2)cc1 [mubritinib]
How it was run: as §1

[6] = compound: NC(=O)Nc1cc(-c2cccc(F)c2)sc1C(=O)N[C@H]1CCCNC1
How it was run: as §1

[7] = compound: NC(=O)c1cnc(N[C@@H]2CCCC[C@@H]2N)nc1Nc1cccc(-n2nccn2)c1
How it was run: as §1

[8] = compound: NC1(c2ccc(-c3nc4ccn5c(=O)[nH]nc5c4cc3-c3ccccc3)cc2)CCC1
How it was run: as §1

[9] = compound: NCC(=O)Nc1ccc(-n2nc(C(F)(F)F)cc2-c2ccc3c(ccc4ccccc43)c2)cc1
How it was run: as §1

entinostat = compound: Nc1ccccc1NC(=O)c1ccc(CNC(=O)OCc2cccnc2)cc1 [entinostat]
How it was run: as §1

vorinostat = compound: O=C(CCCCCCC(=O)Nc1ccccc1)NO [vorinostat]
How it was run: as §1

citarinostat = compound: O=C(CCCCCCNC(=O)c1cnc(N(c2ccccc2)c2ccccc2Cl)nc1)NO [citarinostat]
How it was run: as §1

silmitasertib = compound: O=C(O)c1ccc2c(c1)nc(Nc1cccc(Cl)c1)c1ccncc12 [silmitasertib]
How it was run: as §1

[10] = compound: O=C1NC(=O)C(c2cnc3ccccn23)=C1c1cn2c3c(cc(F)cc13)CN(C(=O)N1CCCCC1)CC2
How it was run: as §1

[11] = compound: c1cc(OCCN2CCCCC2)cc(-c2n[nH]c3ccc(-c4nnc[nH]4)cc23)c1
How it was run: as §1

Chain of UniProt O60925 (O60925 whole entry, looked up): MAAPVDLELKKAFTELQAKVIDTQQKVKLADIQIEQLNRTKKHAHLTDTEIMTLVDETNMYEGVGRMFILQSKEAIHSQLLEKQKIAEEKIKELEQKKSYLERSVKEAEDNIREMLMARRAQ
Chain of UniProt Q9Y3E5 (Q9Y3E5 whole entry, looked up): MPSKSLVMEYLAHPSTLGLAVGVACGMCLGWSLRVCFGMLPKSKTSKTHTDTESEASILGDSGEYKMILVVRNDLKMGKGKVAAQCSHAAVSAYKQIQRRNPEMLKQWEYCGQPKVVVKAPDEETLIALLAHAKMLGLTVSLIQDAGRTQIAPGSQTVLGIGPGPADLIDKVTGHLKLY
Chain of UniProt P28340 (P28340 whole entry, looked up): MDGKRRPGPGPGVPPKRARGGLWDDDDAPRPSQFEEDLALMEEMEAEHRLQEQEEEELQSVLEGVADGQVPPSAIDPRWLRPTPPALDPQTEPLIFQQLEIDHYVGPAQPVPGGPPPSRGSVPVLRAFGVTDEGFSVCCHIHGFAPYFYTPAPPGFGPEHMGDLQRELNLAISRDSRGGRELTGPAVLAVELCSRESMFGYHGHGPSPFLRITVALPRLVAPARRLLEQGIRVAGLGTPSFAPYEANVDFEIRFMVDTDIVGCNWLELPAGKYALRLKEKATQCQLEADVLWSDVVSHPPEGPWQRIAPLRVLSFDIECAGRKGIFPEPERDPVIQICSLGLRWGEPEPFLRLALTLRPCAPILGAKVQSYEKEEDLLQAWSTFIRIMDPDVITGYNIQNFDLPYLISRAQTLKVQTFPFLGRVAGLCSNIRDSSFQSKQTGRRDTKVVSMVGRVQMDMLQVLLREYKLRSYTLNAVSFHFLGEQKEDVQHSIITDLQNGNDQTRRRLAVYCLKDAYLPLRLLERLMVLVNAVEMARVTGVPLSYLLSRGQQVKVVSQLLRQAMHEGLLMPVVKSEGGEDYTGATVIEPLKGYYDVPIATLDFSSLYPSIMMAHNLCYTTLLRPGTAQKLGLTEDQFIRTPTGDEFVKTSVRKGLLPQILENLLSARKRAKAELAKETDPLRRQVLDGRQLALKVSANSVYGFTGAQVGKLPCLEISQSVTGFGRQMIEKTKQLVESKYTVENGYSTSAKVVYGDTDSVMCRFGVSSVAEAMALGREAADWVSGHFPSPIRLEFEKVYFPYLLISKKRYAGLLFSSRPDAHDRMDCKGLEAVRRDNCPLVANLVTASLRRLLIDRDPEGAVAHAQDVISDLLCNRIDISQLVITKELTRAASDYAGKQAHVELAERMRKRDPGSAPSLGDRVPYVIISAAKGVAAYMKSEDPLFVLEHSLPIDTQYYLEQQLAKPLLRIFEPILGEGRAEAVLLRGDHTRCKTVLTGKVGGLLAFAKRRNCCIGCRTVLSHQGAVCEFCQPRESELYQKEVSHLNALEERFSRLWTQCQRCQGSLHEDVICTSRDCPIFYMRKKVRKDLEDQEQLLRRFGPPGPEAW
Chain of UniProt Q8WUA2 (Q8WUA2 whole entry, looked up): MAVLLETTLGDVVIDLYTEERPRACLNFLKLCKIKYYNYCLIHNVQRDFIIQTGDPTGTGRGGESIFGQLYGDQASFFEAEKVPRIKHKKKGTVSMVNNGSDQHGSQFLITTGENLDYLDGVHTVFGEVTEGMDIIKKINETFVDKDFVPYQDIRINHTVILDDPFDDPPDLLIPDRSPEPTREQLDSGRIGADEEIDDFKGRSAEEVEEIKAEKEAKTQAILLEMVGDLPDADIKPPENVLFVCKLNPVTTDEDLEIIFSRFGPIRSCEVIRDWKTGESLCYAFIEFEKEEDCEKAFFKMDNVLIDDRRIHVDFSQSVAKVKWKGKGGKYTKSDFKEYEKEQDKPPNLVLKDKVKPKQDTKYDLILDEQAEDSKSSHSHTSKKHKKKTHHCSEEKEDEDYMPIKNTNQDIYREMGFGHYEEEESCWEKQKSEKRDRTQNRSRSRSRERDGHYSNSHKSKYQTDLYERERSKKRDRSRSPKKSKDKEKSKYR
Chain of UniProt Q9UHX1 (Q9UHX1 whole entry, looked up): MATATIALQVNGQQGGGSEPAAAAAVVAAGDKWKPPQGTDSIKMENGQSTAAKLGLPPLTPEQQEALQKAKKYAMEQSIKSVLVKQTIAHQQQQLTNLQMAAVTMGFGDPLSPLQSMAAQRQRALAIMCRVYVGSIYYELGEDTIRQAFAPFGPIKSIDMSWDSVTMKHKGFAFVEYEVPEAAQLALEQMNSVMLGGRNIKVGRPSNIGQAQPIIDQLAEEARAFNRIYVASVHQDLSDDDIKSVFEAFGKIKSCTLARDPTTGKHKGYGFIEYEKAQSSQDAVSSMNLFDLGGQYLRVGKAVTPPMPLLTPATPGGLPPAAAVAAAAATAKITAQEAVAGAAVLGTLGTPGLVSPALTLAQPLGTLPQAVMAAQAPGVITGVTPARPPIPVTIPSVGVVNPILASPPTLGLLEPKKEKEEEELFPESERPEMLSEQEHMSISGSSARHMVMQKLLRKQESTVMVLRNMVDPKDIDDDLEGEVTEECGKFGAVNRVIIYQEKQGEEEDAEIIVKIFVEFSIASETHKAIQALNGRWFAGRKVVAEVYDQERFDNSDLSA
Chain of UniProt O96013 (O96013 whole entry, looked up): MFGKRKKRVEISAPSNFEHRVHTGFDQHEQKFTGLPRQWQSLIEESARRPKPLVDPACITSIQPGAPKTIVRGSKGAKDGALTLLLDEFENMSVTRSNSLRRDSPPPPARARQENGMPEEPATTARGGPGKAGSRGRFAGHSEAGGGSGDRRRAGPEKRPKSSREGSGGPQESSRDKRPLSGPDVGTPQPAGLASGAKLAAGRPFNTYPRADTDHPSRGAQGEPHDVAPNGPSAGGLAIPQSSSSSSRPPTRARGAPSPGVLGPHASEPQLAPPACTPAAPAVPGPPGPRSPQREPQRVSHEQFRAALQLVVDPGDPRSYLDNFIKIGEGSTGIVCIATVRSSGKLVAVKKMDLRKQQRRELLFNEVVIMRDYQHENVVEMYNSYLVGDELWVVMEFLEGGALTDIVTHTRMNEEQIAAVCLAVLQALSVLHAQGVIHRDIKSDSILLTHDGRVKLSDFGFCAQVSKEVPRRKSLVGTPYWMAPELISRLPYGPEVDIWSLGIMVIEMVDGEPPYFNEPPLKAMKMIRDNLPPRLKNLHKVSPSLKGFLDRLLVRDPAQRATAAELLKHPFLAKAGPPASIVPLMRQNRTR
Chain of UniProt Q16822 (Q16822 whole entry, looked up): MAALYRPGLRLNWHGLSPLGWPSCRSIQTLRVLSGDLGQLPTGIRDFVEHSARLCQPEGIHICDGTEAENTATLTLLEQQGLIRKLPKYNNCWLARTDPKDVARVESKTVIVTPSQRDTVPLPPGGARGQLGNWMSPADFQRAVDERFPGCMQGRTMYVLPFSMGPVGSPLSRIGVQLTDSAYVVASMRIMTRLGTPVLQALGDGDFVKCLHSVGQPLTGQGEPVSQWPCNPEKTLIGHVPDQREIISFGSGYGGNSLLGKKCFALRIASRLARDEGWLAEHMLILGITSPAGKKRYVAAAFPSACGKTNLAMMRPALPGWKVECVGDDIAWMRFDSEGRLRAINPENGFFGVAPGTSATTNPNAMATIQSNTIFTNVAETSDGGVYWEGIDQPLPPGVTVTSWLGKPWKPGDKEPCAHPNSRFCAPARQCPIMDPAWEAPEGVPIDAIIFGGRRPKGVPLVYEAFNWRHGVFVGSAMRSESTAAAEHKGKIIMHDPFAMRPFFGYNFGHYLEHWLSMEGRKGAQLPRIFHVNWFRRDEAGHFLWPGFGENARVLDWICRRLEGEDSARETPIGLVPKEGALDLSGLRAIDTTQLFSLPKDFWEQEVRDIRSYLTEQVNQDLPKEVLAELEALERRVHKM
Chain of UniProt Q7Z7A4 (Q7Z7A4 whole entry, looked up): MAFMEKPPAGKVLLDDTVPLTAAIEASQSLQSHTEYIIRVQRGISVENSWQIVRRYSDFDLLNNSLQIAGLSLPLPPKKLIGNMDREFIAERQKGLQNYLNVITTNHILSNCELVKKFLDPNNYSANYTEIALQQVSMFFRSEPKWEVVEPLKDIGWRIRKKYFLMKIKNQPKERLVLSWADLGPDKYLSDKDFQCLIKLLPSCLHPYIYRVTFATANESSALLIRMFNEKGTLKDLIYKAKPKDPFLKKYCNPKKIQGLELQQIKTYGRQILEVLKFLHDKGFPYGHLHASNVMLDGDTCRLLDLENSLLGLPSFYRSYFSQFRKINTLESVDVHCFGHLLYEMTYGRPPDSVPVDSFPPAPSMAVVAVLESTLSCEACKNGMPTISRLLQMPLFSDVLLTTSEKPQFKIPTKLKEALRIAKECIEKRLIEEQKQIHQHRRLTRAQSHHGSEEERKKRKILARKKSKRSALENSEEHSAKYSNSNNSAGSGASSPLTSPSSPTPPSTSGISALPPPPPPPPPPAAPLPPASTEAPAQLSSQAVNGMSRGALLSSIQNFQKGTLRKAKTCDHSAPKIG
Chain of UniProt O00232 (O00232 whole entry, looked up): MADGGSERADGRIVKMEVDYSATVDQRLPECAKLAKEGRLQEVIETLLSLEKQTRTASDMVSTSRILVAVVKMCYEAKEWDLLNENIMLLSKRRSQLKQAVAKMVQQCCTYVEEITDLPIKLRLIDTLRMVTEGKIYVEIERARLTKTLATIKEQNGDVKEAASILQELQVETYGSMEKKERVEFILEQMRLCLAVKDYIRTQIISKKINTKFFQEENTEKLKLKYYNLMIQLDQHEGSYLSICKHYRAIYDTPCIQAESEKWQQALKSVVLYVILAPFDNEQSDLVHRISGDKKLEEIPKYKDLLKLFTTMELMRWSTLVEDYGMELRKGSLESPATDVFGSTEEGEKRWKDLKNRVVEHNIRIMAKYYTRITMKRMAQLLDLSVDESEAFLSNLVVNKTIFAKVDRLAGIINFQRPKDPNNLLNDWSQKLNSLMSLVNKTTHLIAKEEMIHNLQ

Target	log2 fold change (bafetinib)	log2 fold change [1]	log2 fold change (nilotinib)	log2 fold change [2]	log2 fold change (dasatinib)	log2 fold change [3]	log2 fold change [4]	log2 fold change [5]	log2 fold change (tipifarnib)	log2 fold change (mubritinib)	log2 fold change [6]	log2 fold change [7]	log2 fold change [8]	log2 fold change [9]	log2 fold change (entinostat)	log2 fold change (vorinostat)	log2 fold change (citarinostat)	log2 fold change (silmitasertib)	log2 fold change [10]	log2 fold change [11]
PFDN1 (UniProt O60925)	0.038	-0.041	0.012	0.026	0.076	-0.023	0.153	0.328	-0.061	0.039	0.013	0.003	0.002	-0.047	0.044	-0.056	0.09	-0.029	-0.05	-0.001
PSMC3 (UniProt P17980)	0.072	-0.033	-0.004	0.059	0.016	-0.017	-0.1	-0.005	0.124	-0.016	0.014	-0.011	0.046	0.078	-0.024	-0.017	-0.053	-0.018	0.049	-0.092
PPT2 isoform 3 (UniProt Q9UMR5)	-0.301 (active)	-0.013	0.031	0.013	0.055	-0.045	0.07	0.037	0.013	0.034	0.035	0.008	-0.15	0.017	0.02	0.063	0.015	0.018	0.029	0.034
POLD1 (UniProt P28340)	-0.055	0.023	-0.03	-0.006	-0.049	-0.052	0.063	0.01	-0.066	0.006	-0.01	-0.027	-0.095	-0.007	0.005	-0.098	0.117	0.03	-0.122	-0.011
PSMD12 (UniProt O00232)	0.119	0.033	0.026	0.044	0	-0.001	-0.088	-0.022	0.019	-0.034	-0.001	0.019	-0.061	0.05	0.001	0.003	-0.012	-0.024	0.045	-0.09
PCK2 (UniProt Q16822)	-0.052	0.027	-0.05	0.027	-0.035	-0.006	0.041	0.003	0	-0.022	0	0	-0.029	-0.013	0.005	0.004	0.013	-0.025	-0.148	-0.032
PSMC5 (UniProt P62195)	0.078	0.035	-0.041	0.035	0.033	-0.014	-0.113	-0.006	0.09	-0.014	0.034	-0.001	0.007	0.054	-0.021	-0.004	-0.021	-0.005	0.063	-0.075
PAK4 (UniProt O96013)	-0.072	0.011	-0.016	0.352 (active)	-0.068	0.01	0.04	0.007	0.015	-0.092	0.048	0.388 (active)	0.015	-0.038	-0.083	0.01	0.003	0.041	0.017	-0.039
PUF60 (UniProt Q9UHX1)	0.077	-0.04	-0.022	-0.703 (active)	-0.085	-0.001	0.008	-0.046	-0.034	0.024	-0.112	-0.029	-0.035	-0.132	0.049	0.028	0.079	-0.098	-0.025	-0.092
PPT1 (UniProt P50897)	-0.742 (active)	0.011	0.021	0.02	0	-0.001	0.006	0.019	0.025	0.027	-0.049	-0.095	-0.338 (active)	-0.096	-0.03	-0.036	0.053	0.019	-0.041	-0.041
PTPA (UniProt Q15257)	-0.038	0.011	-0.014	0.012	-0.014	-0.002	0.034	0.03	0.013	0.028	-0.022	0.001	-0.021	0.028	0	0.004	0.028	-0.027	-0.021	-0.015
PTRH2 (UniProt Q9Y3E5)	-0.022	0.017	0.039	-0.011	-0.004	0.046	0.044	-0.019	0.042	-0.009	-0.061	0.018	-0.001	0.004	-0.016	-0.002	0.047	0.007	-0.089	0.005
PPIL4 (UniProt Q8WUA2)	-0.001	0.002	0.002	-0.483 (active)	-0.065	-0.113	-0.031	-0.018	-0.01	0.005	-0.021	-0.085	0.002	-0.071	0.011	0.016	0.033	-0.005	-0.005	-0.1
PRKCA (UniProt P17252)	-0.043	-0.066	-0.011	-0.173	-0.233	-0.005	0.082	-0.022	-0.026	0.054	-0.085	-0.134	-0.181	-0.029	0.057	0.117	0.028	-0.045	-0.205	-0.091
PXK (UniProt Q7Z7A4)	-0.01	0.086	-0.026	0.025	0.226	0.012	0.029	-0.106	-0.001	0.098	-0.057	-0.044	-0.279 (active)	-0.073	0.014	0.018	0.021	-0.002	-0.043	0.008
PNPLA2 (UniProt Q96AD5)	0.084	-0.334	0.049	-0.112	-0.113	-0.118	0.056	0.049	-0.026	0.113	-0.075	-0.01	-0.05	-0.004	0.078	0.192	0.087	0.065	0.012	-0.138
